# Rows were chosen to be rich in hits. Some 2.2% of all compounds tested hit in one or more screens of this group.
# Abeta yeast res – qHTS for compounds that reverse cellular toxicity of Amyloid beta (A-beta) peptide in yeast: Primary Screen | 410,000 tested, 0.063% active | yeast expressing A-beta42, growth rescue, OD600, 48 h; response scale: 0% DMSO, 100% iron-clioquinol control | Potency, µM (top dose mostly 46.1 µM), usual class: activators; note: nearly all actives have a fitted effect of over 55% in size
#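 Yeast A-beta toxicity model in growth medium with pinned compounds, 48 h at 30 C; growth read as absorbance at 600 nm. Normalized to FeCl3/clioquinol equimolar mix (positive) and DMSO (negative).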
# ERG Ets-DNA blk – qHTS for Small Molecule Inhibitors of the ERG Ets/DNA interaction; AID 624246, 2012; 370,000 tested, 0.028% active; fluorescence polarization, His-ERG Ets domain / labelled DNA; Potency, µM (top dose mostly 76.9 µM), inactives show at the highest dose FP activity, negative = inhibition, usual class: inhibitors; Transcriptional regulator ERG (Homo sapiens), P11308; active = well fitted inhibition curve with a large enough effect in the polarisation, with a control signal flat; inconclusive = small, poorly fitted or top-dose-only effect, or effect the other way, or a change in a side signal; inactive = no such curve, though single readings can be large or run the other way; the % refers to the polarisation;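 note: polarization taken with two DNA probes labelled with fluorescein and Texas red; % of control where 0% means no effect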
# Target sequence (P11308 whole entry, looked up, the tested form may be a part): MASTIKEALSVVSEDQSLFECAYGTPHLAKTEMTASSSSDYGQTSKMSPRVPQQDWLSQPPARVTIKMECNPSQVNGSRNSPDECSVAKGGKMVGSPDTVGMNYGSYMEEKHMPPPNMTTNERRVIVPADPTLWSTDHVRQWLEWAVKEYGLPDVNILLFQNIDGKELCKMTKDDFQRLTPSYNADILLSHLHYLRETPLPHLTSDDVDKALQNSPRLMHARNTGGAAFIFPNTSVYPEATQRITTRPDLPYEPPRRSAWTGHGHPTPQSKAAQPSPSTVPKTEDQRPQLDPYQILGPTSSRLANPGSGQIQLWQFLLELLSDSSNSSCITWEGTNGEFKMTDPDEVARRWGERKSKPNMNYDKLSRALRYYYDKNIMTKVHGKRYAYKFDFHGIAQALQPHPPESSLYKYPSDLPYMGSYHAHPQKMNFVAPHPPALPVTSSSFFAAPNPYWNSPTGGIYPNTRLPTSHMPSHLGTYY
#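 His-tagged ERG Ets domain (1 uM in the protein solution; 300mM KCl, 50mM Tris-HCl, 1mM EDTA, 1mM DTT, pH 7.5) received compound, then a probe mix of 5 nM fluorescein-DNA and 100nM Texas-615-DNA. Fluorescence polarization was read for both dyes.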
# TDP43 rescue – qHTS of TDP-43 Inhibitors | TDP-43 expressing yeast growth rescue, BacTiter-Glo, 24 h | 410,000 tested, 1.8% active | Potency, µM (series often up to 46.1 µM), inactives show top-dose growth rescue (activation), most hits filed as activators; note: % of control where 0% means no effect; nearly all actives have a fitted effect of over 50% in size
#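 Growth rescue of TDP-43-toxic yeast measured as ATP luminescence (BacTiter-Glo). Cells grown to mid-log in raffinose, induced in galactose at OD600=0.02, exposed to compound 24 hr at 30 deg C.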
# Mito fusion yeast – qHTS Assay for Small Molecule Inhibitors of Mitochondrial Division or Activators of Mitochondrial Fusion; AID 485298, 2010; Potency, µM (series often up to 46.1 µM), for the others: at the top dose growth rescue (activation), usual class: activators; 320,000 tested, 0.23% active; S. cerevisiae fusion-defective mutant growth rescue, CellTiterGlo 48 h; note: % of control where 0% means no effect; nearly all actives have a fitted effect of over 45% in size
#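 S. cerevisiae fusion-defective temperature-sensitive mutants (e.g. fzo1-1, mgm1-5) grown 48 h at 37C in YPEG (ethanol/glycerol non-fermentable) medium with 23 nl compound per well; growth rescue read as CellTiterGlo luminescence.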
# aSyn yeast inh – qHTS of alpha-syn Inhibitors | Potency, µM (highest dose often 46.1 µM), for inactives: top-dose growth rescue (activation), most hits filed as activators | AID 652106, 2013 | 370,000 tested, 0.14% active | Yeast expressing alpha-synuclein, growth rescue, BacTiter-Glo, 24 h; note: % of control where 0% means no effect; nearly all actives have a fitted effect of over 65% in size
#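 Galactose-induced alpha-syn yeast (OD600=0.02, raffinose-pregrown) + pinned cpd, 24 hr, 30 deg C; growth by BacTiter-Glo luminescence. Growth restoration scores as activation.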
# FUS suppressor – qHTS for Suppressors of FUS Proteinopathy: Primary screen using FUS-linked yeast assay. 390,000 tested, 0.24% active. Potency, µM (doses to about 76.6 µM), actives largely listed as activators. S. cerevisiae FUS-expressing, growth rescue, OD600, 24 h;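 note: plate controls were DMSO vehicle for no effect and reference control for full effect; nearly all actives have a fitted effect of over 55% in size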
#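 Quantitative HTS measuring growth restoration of FUS-toxic yeast. Galactose-induced cells (OD 0.005) were exposed 24hr at 30C to compounds at several concentrations, then absorbance at 600 nm was recorded.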
# Starred values were filed as active, the others as inactive; i = inactive; ? = inconclusive; . = not tested or not shown; ! = not active in a repeat; [ ] = another dose, or the depositor's remark. Unless noted, calls come from the whole dose curve; as a rule, active = well fitted curve in the direction sought with a large enough effect; inconclusive = small, poorly fitted or top-dose-only effect, or another doubt; inactive = no such curve, though single readings can be large; an effect the other way counts as inactive or inconclusive. Potency is the fitted concentration of half-maximal effect.
SMILES,Abeta yeast res,ERG Ets-DNA blk,TDP43 rescue,Mito fusion yeast,aSyn yeast inh,FUS suppressor
O=C1C(=O)N(Cc2ccc(-c3ccccc3)cc2)c2ccc(OC(F)(F)F)cc21,.,.,.,.,.,i
Cc1cc(OCc2cccc(S(=O)(=O)N3CCOCC3)c2)ccc1Cl,i,-10%,35µM*,-8%,0%,i
COc1ccccc1NC(=O)CSc1nncn1-c1ccccc1,i,-5%,6%,-2%,4%,i
CCc1ccc(NC(=O)CN2C(C(=O)OC)=C(c3ccccc3)c3ccccc3S2(=O)=O)cc1,i,1%,?,.,.,i
CCCS(=O)(=O)c1c(S(=O)(=O)CCC)c2cc(C(C)(C)C)ccn2c1C(=O)c1ccc(OC)c(OC)c1,i,11%,-8%,.,.,i
COc1cccc(CNc2nc3cc(-c4cccc(OC)c4)sc3c(=O)n2C)c1,i,.,24%,.,0%,i
COc1cccc(N/C(SC)=C(/C#N)C(=O)NCc2cccs2)c1,i,2%,14µM*,-8%,-5%,i
O=C(c1ccc(F)cc1Cl)N(Cc1ccccn1)CC1CCCO1 (centres undefined),.,.,.,.,.,i
CCOC(=O)CSc1nnc2c3ccccc3n(C)c2n1,i,-10%,13µM*,-2%,-1%,i
CS(=O)(=O)N(Cc1nc(-c2ccc(F)cc2)no1)c1ccccc1Cl,i,-7%,22µM*,15%,19%,i
O=C(Nc1cccc(C(F)(F)F)c1)c1ccc(Cn2cc(Br)cn2)o1,i,-2%,13µM*,-1%,-12%,i
CC(=O)N(O)c1ccc(C=Cc2ccccc2)cc1,i,.,14µM*,.,2%,i
Cc1ccc(S(=O)(=O)c2c(N)n(Cc3ccco3)c3nc4ccccc4nc23)cc1C,i,0%,0%,24%,6%,25µM*
COc1ccc(OC)c(/C=C2\SC(N3CCCC(C)C3)=NC2=O)c1 (centres undefined),i,7%,17%,13µM*,1%,i
CC(C)CC1C(=O)N(Cc2cn(CCC3OCCO3)nn2)CCS(=O)(=O)N1Cc1ccc(-c2ccccc2)cc1 (centres undefined),i,.,22µM*,.,0%,?
O=C(Nc1cccc(C(F)(F)F)c1)C1Cc2c(-c3cccc(F)c3)ccnc2O1 (centres undefined),i,.,25µM*,.,?,?
Cc1cc(C)cc(-n2c(SCC(=O)N3CCCCC3)nc3c([nH]c4ccccc43)c2=O)c1,i,-9%,?,.,?,i
Cc1ccc(N(C)S(=O)(=O)c2cccc(C(=O)Nc3nc4ccccc4[nH]3)c2)cc1,i,-10%,21%,20µM*,-1%,.
O=C(CSc1nc2ccccc2n1CC(=O)N1CCCC1)NCc1ccc2c(c1)OCO2,i,.,-7%,2.8µM*,1%,i
CN1C[C@@H]2[C@@H]3C(=O)N(Cc4ccccc4)C(=O)[C@@H]3[C@](Cc3ccccc3)(C1=O)N2C(=O)c1ccc(Cl)c(Cl)c1,i,11%,-3%,.,2%,14µM*
CCOC(=O)c1ccc(NC(=O)CSc2nc3ccccc3c(=O)n2CCNC(C)=O)cc1,i,0%,7%,.,.,i
S=c1nc(C2CCCCC2)n(-c2ccccc2)[nH]1,13µM*,-7%,3%,9%,-4%,i
CC(C)c1ccc(Nc2nc(NCc3ccco3)nc(N3CCOCC3)n2)cc1,i,2%,16µM*,-3%,-19%,i
CC(C)(C)OC(=O)N1CCCN(C(c2cc3ccccc3o2)c2nnnn2C(C)(C)C)CC1 (centres undefined),i,.,?,.,-7%,16µM*
COc1ccc(N(CC(=O)Nc2cccc(N(C)S(C)(=O)=O)c2)S(=O)(=O)c2ccc(C)cc2)cc1,i,1%,7%,-2%,9%,28µM*
SMILES,Abeta yeast res,ERG Ets-DNA blk,TDP43 rescue,Mito fusion yeast,aSyn yeast inh,FUS suppressor
CCCC1(C)C(C#N)(C#N)C1(C#N)C#N,.,.,.,?,15µM*,.
COc1ccc(-n2c(SCC(=O)Nc3cc(C)c(NC(=O)c4ccccc4)cc3OC)nnc2-c2ccco2)cc1,.,.,.,.,.,11µM*
Cc1cccc(C(=O)NC(=S)NNC(=O)c2cccs2)c1,i,6%,?,-5%,-6%,.
CSc1cc(-c2ccncc2)nc(-c2ccc(Cl)cc2)c1,i,10%,11µM*,7%,11%,i
CC(C(=O)Nc1cccc(C#N)c1)n1nc(-c2ccccc2)c2c(c1=O)CCCC2 (centres undefined),i,2%,28%,.,.,?
O=C(Nc1cccc(C(F)(F)F)c1)c1cc(-c2ccc(Cl)s2)nc2ccccc12,i,5%,13%,.,.,i
Cc1cccc(C)c1NC(=O)NCCc1c[nH]c2ccccc12,i,4%,16%,.,.,i
CC(NC(=O)c1ccc([N+](=O)[O-])o1)C12CC3CC(CC(C3)C1)C2 (centres undefined),i,-4%,?,14µM*,-4%,i
Cn1c(=O)c(=O)n(C)c2cc(S(=O)(=O)N3CCCC3C(=O)Nc3cccc(F)c3)ccc21 (centres undefined),i,2%,-10%,.,.,i
CNC(=O)c1c(NC(=O)c2ccc(N3C(=O)CCC3=O)cc2)sc2c1CCCC2,i,8%,8%,0%,-12%,?
Cc1ccnc(Nc2nc(-c3ccc(F)cc3)cs2)c1,i,3%,7.9µM*,-2%,-32%,i
Cc1ccc(Cl)cc1NC(=O)c1ccc(Cn2cc(Cl)cn2)cc1,?,0%,4%,20µM*,4%,i
COc1ccc(/C=C2/C(=O)ON=C2c2ccccc2)cc1OC,i,-4%,?,-3%,13µM*,i
Clc1ccc(-n2nnnc2-c2ccno2)cc1,i,-1%,3%,-4%,1%,i
Cc1cc(C)c(C(N)=O)c(SCC(=O)c2cc(C)n(-c3cc(C)on3)c2C)n1,i,-7%,35µM*,.,6%,i
Cc1ccc(NC(=O)C2CCN(S(=O)(=O)c3ccc4[nH]c5c(c4c3)CCCCC5)CC2)cc1,i,4%,11%,.,.,i
COc1ccc2c(c1)OC[C@H]1[C@H]2N2C(=O)c3cc(OC)ccc3NC(=O)[C@@]2(C)[C@H]1c1ccccc1,i,-1%,5µM*,-20%,20%,i
CCCCN(CC)CCCNC(=O)C1CCN(c2nc3ccc(CC)cc3s2)CC1,i,-9%,13%,.,.,i
OCCNc1ncnc2c1c(-c1ccccc1)c(-c1ccccc1)n2Cc1ccco1,i,-4%,-14%,6%,13µM*,i

# Source: PubChem BioAssay
